The supplement of paper PMC4022240
± gives the standard deviation.

What was measured:
Assay in all cases: peptide microarray binding signal (635 nm), min-max normalized on array (fraction of array maximum); higher = stronger binding
Settings in all cases: peptide region: H3 5-17
[1] = target: T1, HaloTag-ATRX ADD domain (163-292)
T1 chain: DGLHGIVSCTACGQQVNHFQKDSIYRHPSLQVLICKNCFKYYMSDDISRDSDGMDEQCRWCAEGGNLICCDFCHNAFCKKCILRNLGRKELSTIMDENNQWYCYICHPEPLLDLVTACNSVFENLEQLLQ
Outline: (§1)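 Arrays carried histone 13-mer peptide–cellulose conjugates printed in triplicate on nitrocellulose alongside a Cy3 tracer. After overnight blocking at 4°C, they were incubated for 1 h at 4°C with biotin-labelled HaloTag reader fusions (10 nM to 1 μM) plus streptavidin-Alexa Fluor 647, or with rabbit histone antibodies (1:10,000 to 1:2,000) plus anti-rabbit Alexa 647. Scanning on an Axon GenePix 4000B used 635 nm for signal and 532 nm for misprints. The binding signal reported is each triplicate's mean spot intensity after per-library min-max scaling.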

[2] = target: HaloTag-ING2 PHD (mouse Ing2 200-280)
Outline: as §1

[3] = target: anti-H3K4me3 antibody ab8580
Outline: as §1

[4] = target: anti-H3K9me3 antibody ab8898
Outline: as §1

[5] = peptide modifications: H3K9me1 H3K14me2, binder concentration: 1:2,000 dilution
[6] = peptide modifications: H3K9me1 H3K14me2, binder concentration: 1:10,000 dilution
[7] = peptide modifications: H3K9me1 H3K14ac, binder concentration: 1:2,000 dilution
[8] = peptide modifications: H3K9me1 H3K14ac, binder concentration: 1:10,000 dilution
[9] = peptide modifications: H3K9me2 H3K14me3, binder concentration: 1:2,000 dilution
[10] = peptide modifications: H3K9me2 H3K14me3, binder concentration: 1:10,000 dilution
[11] = peptide modifications: H3K9ac H3T11ph, binder concentration: 1:2,000 dilution
[12] = peptide modifications: H3K9ac H3T11ph, binder concentration: 1:10,000 dilution
[13] = peptide modifications: H3K9me3 H3K14ac, binder concentration: 1:2,000 dilution
[14] = peptide modifications: H3K9me3 H3K14ac, binder concentration: 1:10,000 dilution
[15] = peptide modifications: H3K9me2, binder concentration: 1:2,000 dilution
[16] = peptide modifications: H3K9me2, binder concentration: 1:10,000 dilution
[17] = peptide modifications: H3K9me3, binder concentration: 1:2,000 dilution
[18] = peptide modifications: H3K9me3, binder concentration: 1:10,000 dilution
[19] = peptide modifications: H3K9me1 H3S10ph, binder concentration: 1:2,000 dilution
[20] = peptide modifications: H3K9me1 H3S10ph, binder concentration: 1:10,000 dilution
[21] = peptide modifications: H3K9ac H3S10ph, binder concentration: 1:2,000 dilution
[22] = peptide modifications: H3K9ac H3S10ph, binder concentration: 1:10,000 dilution
[23] = peptide modifications: H3K9me2 H3S10ph, binder concentration: 1:2,000 dilution
[24] = peptide modifications: H3K9me2 H3S10ph, binder concentration: 1:10,000 dilution

## QTARKSTGGKAPR [H3 5-17 Q T A R Kme S T G G Kme2 A P R]
[1]; peptide modifications: H3K9me1 H3K14me2, binder concentration: 50 nM
  peptide microarray binding signal: 0.004514 ± 3.4e-05
[1]; peptide modifications: H3K9me1 H3K14me2, binder concentration: 500 nM
  peptide microarray binding signal: 0.00667 ± 0.00028
[2]; peptide modifications: H3K9me1 H3K14me2, binder concentration: 10 nM
  peptide microarray binding signal: 0.00555 ± 0.0003
[2]; peptide modifications: H3K9me1 H3K14me2, binder concentration: 100 nM
  peptide microarray binding signal: 0.00595 ± 0.00024
[3]; [5]
  peptide microarray binding signal: 0.00206 ± 0.00041
[3]; [6]
  peptide microarray binding signal: 0.00211 ± 0.00015
[4]; [5]
  peptide microarray binding signal: 0.00979 ± 0.0019
[4]; [6]
  peptide microarray binding signal: 0.00352 ± 0.00022

## QTARKSTGGKAPR [H3 5-17 Q T A R Kme S T G G Kac A P R]
[1]; peptide modifications: H3K9me1 H3K14ac, binder concentration: 50 nM
  peptide microarray binding signal: 0.00661 ± 0.00012
[1]; peptide modifications: H3K9me1 H3K14ac, binder concentration: 500 nM
  peptide microarray binding signal: 0.0218 ± 0.0024
[2]; peptide modifications: H3K9me1 H3K14ac, binder concentration: 10 nM
  peptide microarray binding signal: 0.0233 ± 0.0035
[2]; peptide modifications: H3K9me1 H3K14ac, binder concentration: 100 nM
  peptide microarray binding signal: 0.0424 ± 0.0029
[3]; [7]
  peptide microarray binding signal: 0.00255 ± 0.00039
[3]; [8]
  peptide microarray binding signal: 0.00228 ± 0.00016
[4]; [7]
  peptide microarray binding signal: 0.0548 ± 0.0034
[4]; [8]
  peptide microarray binding signal: 0.016 ± 0.00023

## QTARKSTGGKAPR [H3 5-17 Q T A R Kme2 S T G G Kme3 A P R]
[1]; peptide modifications: H3K9me2 H3K14me3, binder concentration: 50 nM
  peptide microarray binding signal: 0.00301 ± 0.00046
[1]; peptide modifications: H3K9me2 H3K14me3, binder concentration: 500 nM
  peptide microarray binding signal: 0.002 ± 0.00021
[2]; peptide modifications: H3K9me2 H3K14me3, binder concentration: 10 nM
  peptide microarray binding signal: 0.00143 ± 1.7e-05
[2]; peptide modifications: H3K9me2 H3K14me3, binder concentration: 100 nM
  peptide microarray binding signal: 0.00106 ± 3e-05
[3]; [9]
  peptide microarray binding signal: 0.00126 ± 0.00029
[3]; [10]
  peptide microarray binding signal: 0.00405 ± 0.0015
[4]; [9]
  peptide microarray binding signal: 0.00464 ± 0.0015
[4]; [10]
  peptide microarray binding signal: 0.00646 ± 0.0028

## QTARKSTGGKAPR [H3 5-17 Q T A R Kac S Tph G G K A P R]
[1]; peptide modifications: H3K9ac H3T11ph, binder concentration: 50 nM
  peptide microarray binding signal: 0.00266 ± 6.1e-05
[1]; peptide modifications: H3K9ac H3T11ph, binder concentration: 500 nM
  peptide microarray binding signal: 0.0107 ± 0.00079
[2]; peptide modifications: H3K9ac H3T11ph, binder concentration: 10 nM
  peptide microarray binding signal: 0.00531 ± 0.00025
[2]; peptide modifications: H3K9ac H3T11ph, binder concentration: 100 nM
  peptide microarray binding signal: 0.0213 ± 0.0014
[3]; [11]
  peptide microarray binding signal: 0.000755 ± 2.5e-05
[3]; [12]
  peptide microarray binding signal: 0.000171 ± 1.9e-06
[4]; [11]
  peptide microarray binding signal: 0.00547 ± 0.00037
[4]; [12]
  peptide microarray binding signal: 0.00271 ± 0.00015

## QTARKSTGGKAPR [H3 5-17 Q T A R Kme3 S T G G Kac A P R]
[1]; peptide modifications: H3K9me3 H3K14ac, binder concentration: 50 nM
  peptide microarray binding signal: 0.005862 ± 5.4e-05
[1]; peptide modifications: H3K9me3 H3K14ac, binder concentration: 500 nM
  peptide microarray binding signal: 0.0246 ± 0.0026
[2]; peptide modifications: H3K9me3 H3K14ac, binder concentration: 10 nM
  peptide microarray binding signal: 0.0279 ± 0.0021
[2]; peptide modifications: H3K9me3 H3K14ac, binder concentration: 100 nM
  peptide microarray binding signal: 0.0183 ± 0.013
[3]; [13]
  peptide microarray binding signal: 0.0646 ± 0.051
[3]; [14]
  peptide microarray binding signal: 0.089 ± 0.042
[4]; [13]
  peptide microarray binding signal: 0.781 ± 0.051
[4]; [14]
  peptide microarray binding signal: 0.939 ± 0.11

## QTARKSTGGKAPR [H3 5-17 Q T A R Kme2 S T G G K A P R]
[1]; peptide modifications: H3K9me2, binder concentration: 50 nM
  peptide microarray binding signal: 0.0133 ± 0.0071
[1]; peptide modifications: H3K9me2, binder concentration: 500 nM
  peptide microarray binding signal: 0.0011 ± 2.1e-05
[2]; peptide modifications: H3K9me2, binder concentration: 10 nM
  peptide microarray binding signal: 0.00334 ± 9.6e-05
[2]; peptide modifications: H3K9me2, binder concentration: 100 nM
  peptide microarray binding signal: 0.00248 ± 8.6e-05
[3]; [15]
  peptide microarray binding signal: 0.00583 ± 0.0036
[3]; [16]
  peptide microarray binding signal: 0.0112 ± 0.0032
[4]; [15]
  peptide microarray binding signal: 0.00489 ± 0.0019
[4]; [16]
  peptide microarray binding signal: 0.003 ± 0.00036

## QTARKSTGGKAPR [H3 5-17 Q T A R Kme3 S T G G K A P R]
[1]; peptide modifications: H3K9me3, binder concentration: 50 nM
  peptide microarray binding signal: 0.00411 ± 0.00036
[1]; peptide modifications: H3K9me3, binder concentration: 500 nM
  peptide microarray binding signal: 0.00362 ± 0.00095
[2]; peptide modifications: H3K9me3, binder concentration: 10 nM
  peptide microarray binding signal: 0.00448 ± 6.1e-05
[2]; peptide modifications: H3K9me3, binder concentration: 100 nM
  peptide microarray binding signal: 0.002126 ± 2.1e-05
[3]; [17]
  peptide microarray binding signal: 0.00266 ± 0.00033
[3]; [18]
  peptide microarray binding signal: 0.00519 ± 0.00032
[4]; [17]
  peptide microarray binding signal: 0.00814 ± 0.0004
[4]; [18]
  peptide microarray binding signal: 0.0129 ± 0.0011

## QTARKSTGGKAPR [H3 5-17 Q T A R Kme Sph T G G K A P R]
[1]; peptide modifications: H3K9me1 H3S10ph, binder concentration: 50 nM
  peptide microarray binding signal: 0.0069 ± 0.00042
[1]; peptide modifications: H3K9me1 H3S10ph, binder concentration: 500 nM
  peptide microarray binding signal: 0.0164 ± 0.0026
[2]; peptide modifications: H3K9me1 H3S10ph, binder concentration: 10 nM
  peptide microarray binding signal: 0.0181 ± 0.0013
[2]; peptide modifications: H3K9me1 H3S10ph, binder concentration: 100 nM
  peptide microarray binding signal: 0.0405 ± 0.00099
[3]; [19]
  peptide microarray binding signal: 0.00281 ± 0.00031
[3]; [20]
  peptide microarray binding signal: 0.0028 ± 0.00019
[4]; [19]
  peptide microarray binding signal: 0.0251 ± 0.0037
[4]; [20]
  peptide microarray binding signal: 0.00865 ± 0.0014

## QTARKSTGGKAPR [H3 5-17 Q T A R Kac Sph T G G K A P R]
[1]; peptide modifications: H3K9ac H3S10ph, binder concentration: 50 nM
  peptide microarray binding signal: 0.00592 ± 8.9e-05
[1]; peptide modifications: H3K9ac H3S10ph, binder concentration: 500 nM
  peptide microarray binding signal: 0.0176 ± 0.0016
[2]; peptide modifications: H3K9ac H3S10ph, binder concentration: 10 nM
  peptide microarray binding signal: 0.00507 ± 0.00017
[2]; peptide modifications: H3K9ac H3S10ph, binder concentration: 100 nM
  peptide microarray binding signal: 0.0274 ± 0.0063
[3]; [21]
  peptide microarray binding signal: 0.0005474 ± 5.3e-06
[3]; [22]
  peptide microarray binding signal: 0.000514 ± 1.5e-05
[4]; [21]
  peptide microarray binding signal: 0.00667 ± 0.00058
[4]; [22]
  peptide microarray binding signal: 0.00265 ± 0.00012

## QTARKSTGGKAPR [H3 5-17 Q T A R Kme2 Sph T G G K A P R]
[1]; peptide modifications: H3K9me2 H3S10ph, binder concentration: 50 nM
  peptide microarray binding signal: 0.00806 ± 0.00056
[1]; peptide modifications: H3K9me2 H3S10ph, binder concentration: 500 nM
  peptide microarray binding signal: 0.0147 ± 0.00082
[2]; peptide modifications: H3K9me2 H3S10ph, binder concentration: 10 nM
  peptide microarray binding signal: 0.03 ± 0.0049
[2]; peptide modifications: H3K9me2 H3S10ph, binder concentration: 100 nM
  peptide microarray binding signal: 0.0527 ± 0.017
[3]; [23]
  peptide microarray binding signal: 0.0068 ± 0.00063
[3]; [24]
  peptide microarray binding signal: 0.00639 ± 0.00076
[4]; [23]
  peptide microarray binding signal: 0.193 ± 0.067
[4]; [24]
  peptide microarray binding signal: 0.0868 ± 0.021
